This is one part of a sample in which hits are shown more often than they occur.
nsP2pro primary: blocks chikungunya virus nsP2 protease peptide cleavage; AID 1964107; Q8JUX6; 31,000 compounds, 1.1% hits; Potency, µM (titrated, usually from 24.9 µM), actives largely listed as inhibitors; FRET peptide cleavage, nsP2pro, fluorescence 1 h; note: nearly all actives have a fitted effect of over 60% in size
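Enzyme 150 nM, substrate 2.5 uM (both final); Tris-HCl 10 mM pH 8.0 + 0.01% Tween 20; cpd up to 25 uM, 7 pts; 15 min preinc., 1 h RT; fluorescence ex 525/em 598.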
CHIKV nsP2 cell: inhibits CHIKV nsP2 protease in cells | shares compounds with nsP2pro primary | cell-based CHIKV nsP2 protease reporter assay | Potency, µM (doses to about 51.1 µM), hits mostly inhibitors | 450 compounds, 10% hits; note: nearly all actives have a fitted effect of over 70% in size
NSP2 full ctr: inhibits full-length CHIKV NSP2 enzyme. Potency, µM (series often up to 50.7 µM), most hits filed as inhibitors. shares compounds with nsP2pro primary. Full-length CHIKV NSP2 protease enzymatic counterscreen. 410 compounds, 39% hits; note: nearly all actives have a fitted effect of over 65% in size
Furin counter: selectivity counter-screen for CHIKV nsP2 protease inhibitors: human furin; shares compounds with nsP2pro primary; AID 1964102; 410 compounds, 6% hits; Recombinant human furin enzymatic counterscreen, fluorogenic substrate; Potency, µM (titrated, usually from 50.6 µM), usual class: inhibitors
Target sequence (P09958 whole entry, looked up): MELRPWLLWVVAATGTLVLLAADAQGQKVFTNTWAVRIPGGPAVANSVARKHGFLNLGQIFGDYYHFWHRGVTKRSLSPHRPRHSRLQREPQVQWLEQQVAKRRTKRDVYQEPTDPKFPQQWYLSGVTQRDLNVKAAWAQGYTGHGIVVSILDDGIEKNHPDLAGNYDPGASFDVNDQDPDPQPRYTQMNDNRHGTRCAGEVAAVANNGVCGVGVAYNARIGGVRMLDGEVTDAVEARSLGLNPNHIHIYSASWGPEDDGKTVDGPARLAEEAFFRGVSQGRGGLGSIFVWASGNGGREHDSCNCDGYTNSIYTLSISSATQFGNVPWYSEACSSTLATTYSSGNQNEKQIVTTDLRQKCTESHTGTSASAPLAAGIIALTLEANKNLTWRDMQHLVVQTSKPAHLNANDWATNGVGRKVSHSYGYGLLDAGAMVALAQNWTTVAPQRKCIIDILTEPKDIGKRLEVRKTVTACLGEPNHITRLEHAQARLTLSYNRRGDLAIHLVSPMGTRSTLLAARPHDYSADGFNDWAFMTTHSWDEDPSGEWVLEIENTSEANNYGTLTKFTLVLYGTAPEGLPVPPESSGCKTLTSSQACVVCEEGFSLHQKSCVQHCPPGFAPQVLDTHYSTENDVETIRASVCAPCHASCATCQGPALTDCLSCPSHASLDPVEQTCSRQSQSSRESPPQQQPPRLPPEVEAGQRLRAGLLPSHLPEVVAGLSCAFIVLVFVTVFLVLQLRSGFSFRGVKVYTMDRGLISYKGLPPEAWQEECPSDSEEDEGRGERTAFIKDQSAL
nsP2 NS23 pep: nsP2pro inhibition on native NS2/3 peptide substrate. shares compounds with nsP2pro primary. Purified CHIKV nsP2 protease, endogenous NS2/3 peptide cleavage. Potency, µM (doses to about 51 µM), hits mostly inhibitors. 410 compounds, 34% hits; note: nearly all actives have a fitted effect of over 55% in size
Papain counter: inhibits papain in a CHIKV nsP2 protease selectivity counterscreen | shares compounds with nsP2pro primary | purified papain protease activity, enzymatic inhibition | Potency, µM (top dose mostly 51 µM), hits mostly inhibitors | 410 compounds, 5% hits | AID 1964104
nsP2pro confirm: confirmation of CHIKV nsP2 protease inhibitors. CHIKV nsP2 protease enzymatic activity, qHTS. shares compounds with nsP2pro primary. 410 compounds, 43% hits. Potency, µM (series often up to 25.5 µM), usual class: inhibitors; note: nearly all actives have a fitted effect of over 75% in size
HCV NS3 counter: HCV NS3/4A protease inhibition, counterscreen | AID 1964106 | shares compounds with nsP2pro primary | HCV NS3/4A protease biochemical counterscreen | Potency, µM (doses to about 50.9 µM), usual class: inhibitors | 410 compounds, 20% hits; note: nearly all actives have a fitted effect of over 55% in size
Hits are given with their value; [ ] = dose if it differs, or a comment. Calls come from the whole dose curve.

What do the screens show for `O=c1c2ccc(C(F)(F)F)cc2nc2sc(Nc3ccc4c(c3)CCC4)nn12`?
nsP2pro primary: inactive

How did CCNC(=O)C1CCN(C(=O)C(C)(C)NC(=O)Nc2ccccc2Cl)CC1 do in these assays?
nsP2pro primary: inactive

What do the screens show for `O=C(Nc1ccc(Cl)c([N+](=O)[O-])c1)Nc1nnc(C2CCCCC2)s1`?
nsP2pro primary: inactive

Results for COc1ccc2nc(-c3ccc(F)cc3Cl)sc2c1 ?
nsP2pro primary: inactive

Results for CCOC(=O)C1CCCN(C(=O)C2CCc3nnc(C4CCN(C(C)=O)CC4)n32)C1 (centres undefined) ?
nsP2pro primary: inactive

How did CC(=O)Oc1ccccc1C(=O)O do in these assays?
nsP2pro primary: inactive

Results for Cn1c(CNc2cccc(C(=O)NCc3ccccc3C(F)(F)F)c2)nnc1-c1ccncc1 ?
nsP2pro primary: inactive

What do the screens show for `CCCNC(=O)[C@@H]1Cc2cn(Cc3nccn3C)c3cccc(c23)[C@H](CC(C)C)N1`?
nsP2pro primary: inactive

How did O=C(Nc1cccc(C(=O)O)c1)Nc1nnc(-c2ccncc2)s1 do in these assays?
nsP2pro primary: inactive

What do the screens show for `Cc1cc(C)nc(NC(=S)N2CCN(c3ccc4nsnc4c3)CC2)c1`?
nsP2pro primary: 3.2µM; CHIKV nsP2 cell: 16µM; NSP2 full ctr: 7.3µM; Furin counter: inactive; nsP2 NS23 pep: 12µM; Papain counter: inactive; nsP2pro confirm: 9µM; HCV NS3 counter: inconclusive

What do the screens show for `OC1CC(c2cccc(F)c2)N(Cc2ccc(-c3ccn[nH]3)o2)C1` (centres undefined)?
nsP2pro primary: inconclusive; CHIKV nsP2 cell: inactive; NSP2 full ctr: inactive; Furin counter: inactive; nsP2 NS23 pep: inconclusive; Papain counter: inactive; nsP2pro confirm: inconclusive; HCV NS3 counter: inactive

Results for C/C(=N\N=C(N)N)c1cc(NC(=O)CCCCCCCCC(=O)Nc2cc(/C(C)=N/N=C(N)N)cc(/C(C)=N/N=C(N)N)c2)cc(/C(C)=N/N=C(N)N)c1 ?
nsP2pro primary: 5.6µM; CHIKV nsP2 cell: inactive; NSP2 full ctr: 13µM; Furin counter: 12µM; nsP2 NS23 pep: 13µM; Papain counter: inactive; nsP2pro confirm: 6.3µM; HCV NS3 counter: 12µM

How did COc1cc(C(=O)OC[C@H]2O[C@@H](Oc3ccccc3/C=C/C(=O)O)[C@H](O)[C@@H](O)[C@@H]2O)cc(OC)c1OC do in these assays?
nsP2pro primary: inactive

Results for CCCNc1ccc2ncc(-c3ccc4[nH]ncc4c3)n2n1 ?
nsP2pro primary: inactive

What do the screens show for `Fc1ccc(-c2ccc(Nc3nc(-c4ccncc4)nc4ccccc34)cc2F)cc1`?
nsP2pro primary: inactive

How did O[C@@H]1C[C@@H](c2nc(Cc3ccc(F)cc3Cl)no2)N(Cc2ccc(OC(F)(F)F)cc2)C1 do in these assays?
nsP2pro primary: inactive

What do the screens show for `CCCCC(C)(O)CC=C[C@H]1[C@H](O)CC(=O)[C@H]1CCCCCCC(=O)OC` (some centres undefined)?
nsP2pro primary: inactive

How did Cc1ccccc1CSc1ncc(Cl)c(C(=O)NCc2ccccc2)n1 do in these assays?
nsP2pro primary: inactive

Results for O=C1c2ccccc2NC(c2ccc(Br)o2)N1O (centres undefined) ?
nsP2pro primary: inactive

What do the screens show for `COc1ccccc1-c1nnc2ccc(C(=O)N3CCN(C(C)=O)CC3)cn12`?
nsP2pro primary: inactive

How did CSc1ncc(Cl)c(C(=O)NCc2ccc(C)cc2)n1 do in these assays?
nsP2pro primary: inactive

What do the screens show for `O=S(=O)(Nc1nc(CN2CCOCC2)nc2sc3c(c12)CCC3)c1ccc2c(c1)OCCO2`?
nsP2pro primary: inactive

What do the screens show for `Cc1ccc(S(=O)(=O)Nc2cc(Br)ccc2C(=O)Nc2nc(-c3ccccc3)cs2)cc1`?
nsP2pro primary: inactive

Results for CC(=O)c1ccc(NC(=O)N[C@H]2CO[C@H]3[C@@H]2OC[C@@H]3Nc2nccc(-c3ccco3)n2)cc1 ?
nsP2pro primary: inactive

What do the screens show for `Cc1ccccc1OC1=NS(=O)(=O)c2ccccc21`?
nsP2pro primary: inactive

Results for Cc1cccc(CS(=O)(=O)c2ncc(Cl)c(C(=O)NCc3ccccc3)n2)c1 ?
nsP2pro primary: 3.5µM; CHIKV nsP2 cell: 2.6µM; NSP2 full ctr: 9.2µM; Furin counter: inactive; nsP2 NS23 pep: 6.5µM; Papain counter: inactive; nsP2pro confirm: 4.5µM; HCV NS3 counter: inconclusive

How did O=c1oc2c3c(ccc2c2ccccc12)OCN(Cc1ccccc1Cl)C3 do in these assays?
nsP2pro primary: 1.1µM; CHIKV nsP2 cell: inactive; NSP2 full ctr: inactive; Furin counter: inactive; nsP2 NS23 pep: 12µM; Papain counter: inactive; nsP2pro confirm: 4µM; HCV NS3 counter: inactive

How did C/C(=C\c1ccsc1)C1Nc2cccc3cccc(c23)N1 do in these assays?
nsP2pro primary: inactive

Results for Fc1cc(Nc2nc(-c3ccncc3)nc3ccccc23)ccc1-c1ccc2[nH]ncc2c1 ?
nsP2pro primary: inactive

How did Cc1cc(C)nc(NC(=S)N2CCN(c3cccc(S(C)(=O)=O)c3)CC2)c1 do in these assays?
nsP2pro primary: inactive

Results for C=CC(=O)Nc1cccc(Nc2nc(Nc3ccccc3)ncc2C)c1 ?
nsP2pro primary: inactive

What do the screens show for `Cc1ccc(NC(=O)N2C[C@@H]3C[C@H](C2)c2c(-c4cccs4)ccc(=O)n2C3)cc1`?
nsP2pro primary: inactive

How did Cc1cc(NS(=O)(=O)c2ccc(NC(=O)Cc3ccc(C)c(F)c3)cc2)no1 do in these assays?
nsP2pro primary: inactive

Results for CCc1ccc(C2=CC(C)(C)Sc3ccc(C#Cc4ccc(C(=O)O)cc4)cc32)cc1 ?
nsP2pro primary: inactive

What do the screens show for `CC(C=CC1=C(C)CCCC1(C)C)=CC=CC(C)=CC(=O)Oc1c(C)c(C)c2c(c1C)CC[C@@](C)(CCC[C@H](C)CCC[C@H](C)CCCC(C)C)O2`?
nsP2pro primary: inactive[2.68 µM]

Results for O=C1c2ccccc2NC(c2ccc(-c3ccc(C(F)(F)F)cc3)o2)N1O (centres undefined) ?
nsP2pro primary: 10µM; CHIKV nsP2 cell: 21µM; NSP2 full ctr: inactive; Furin counter: inactive; nsP2 NS23 pep: inactive; Papain counter: inactive; nsP2pro confirm: inactive; HCV NS3 counter: inactive

Results for COc1ccc(-c2ccc(NS(=O)(=O)c3ccccc3)cc2)nn1 ?
nsP2pro primary: inactive

Results for O=C(Nc1ccc(Cl)cc1)C1CCCN(C(=O)c2cccc(-c3ccco3)c2)C1 (centres undefined) ?
nsP2pro primary: 7µM; CHIKV nsP2 cell: inconclusive; NSP2 full ctr: inactive; Furin counter: inactive; nsP2 NS23 pep: inactive; Papain counter: inactive; nsP2pro confirm: inconclusive; HCV NS3 counter: inactive

What do the screens show for `COc1cccc(-c2cc(C3CCN(C(=O)Nc4ccccc4C(F)(F)F)CC3)[nH]n2)c1`?
nsP2pro primary: inactive

What do the screens show for `Cn1c(=O)n(-c2ccc(C(C)(C)C#N)cc2)c2c3cc(C#Cc4cccnc4)ccc3ncc21`?
nsP2pro primary: inactive

What do the screens show for `NC(=O)[C@@H]1CC[C@@H]2CN1C(=O)N2OS(=O)(=O)O`?
nsP2pro primary: inactive
